# From article PMC7862700, “An all-to-all approach to the identification of sequence-specific readers for epigenetic DNA modifications on cytosine”
# What was measured:
# Assay in all cases: DAPPL (digital affinity profiling via proximity ligation, sequencing); 10 mM Tris-HCl pH 7.5, 50 mM NaCl, 1 mM DTT, 4% glycerol, room temperature, 30 min; GST-TFs on glutathione beads, 16-mer random dsDNA library, 0.1% formaldehyde crosslink after washing; high values mean tight binding
# Conditions in all cases: protein: recombinant; tags: N-terminal GST; dsDNA, one strand shown
# FLI1 = biological target: T1, FLI1 (Homo sapiens, UniProt Q01543 1-452)
# T1 sequence: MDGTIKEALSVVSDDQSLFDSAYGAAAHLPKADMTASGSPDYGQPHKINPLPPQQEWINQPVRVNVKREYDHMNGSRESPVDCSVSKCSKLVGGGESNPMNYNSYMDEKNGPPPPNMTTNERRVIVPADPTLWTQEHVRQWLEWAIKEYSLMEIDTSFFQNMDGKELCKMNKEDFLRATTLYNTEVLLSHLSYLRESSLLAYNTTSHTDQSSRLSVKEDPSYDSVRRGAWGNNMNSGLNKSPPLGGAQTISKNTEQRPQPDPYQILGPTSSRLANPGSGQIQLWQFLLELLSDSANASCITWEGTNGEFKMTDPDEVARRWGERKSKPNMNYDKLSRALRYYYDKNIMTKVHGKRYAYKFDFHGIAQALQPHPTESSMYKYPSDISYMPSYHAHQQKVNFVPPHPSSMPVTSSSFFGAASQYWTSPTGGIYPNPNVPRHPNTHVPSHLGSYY
# Summary of the method: (§1)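 After expression in yeast as GST fusions, human transcription factors were bound to glutathione beads, DNA-barcoded and mixed with a tag-only sample. The pools were incubated with 200 nmole of a 16-mer random double-stranded DNA library in Tris/NaCl/DTT/glycerol buffer (30 min, room temperature), washed and crosslinked with 0.1% formaldehyde. Proximity ligation with BsaI/T4 ligase ran for 1 h at 37 °C, before PCR amplification and sequencing on an Illumina NextSeq500. Binding signal is a hexamer's read frequency for a factor divided by its frequency for the tag-only sample.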
# ELK1 = biological target: T2, ELK1 (Homo sapiens, UniProt P19419 1-428)
# T2 sequence: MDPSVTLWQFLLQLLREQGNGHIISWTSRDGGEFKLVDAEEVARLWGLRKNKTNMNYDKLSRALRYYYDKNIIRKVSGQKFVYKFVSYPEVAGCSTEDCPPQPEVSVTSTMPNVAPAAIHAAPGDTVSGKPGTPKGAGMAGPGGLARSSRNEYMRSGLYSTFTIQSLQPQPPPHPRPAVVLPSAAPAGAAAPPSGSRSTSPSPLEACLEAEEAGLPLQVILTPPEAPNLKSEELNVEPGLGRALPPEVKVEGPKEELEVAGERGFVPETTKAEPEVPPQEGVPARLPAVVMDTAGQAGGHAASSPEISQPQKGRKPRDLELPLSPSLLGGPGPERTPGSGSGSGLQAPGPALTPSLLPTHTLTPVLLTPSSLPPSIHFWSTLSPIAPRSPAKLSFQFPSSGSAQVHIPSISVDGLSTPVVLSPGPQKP
# Summary of the method: as §1
# GABPA = biological target: T3, GABPA (Homo sapiens, UniProt Q06546 1-454)
# T3 sequence: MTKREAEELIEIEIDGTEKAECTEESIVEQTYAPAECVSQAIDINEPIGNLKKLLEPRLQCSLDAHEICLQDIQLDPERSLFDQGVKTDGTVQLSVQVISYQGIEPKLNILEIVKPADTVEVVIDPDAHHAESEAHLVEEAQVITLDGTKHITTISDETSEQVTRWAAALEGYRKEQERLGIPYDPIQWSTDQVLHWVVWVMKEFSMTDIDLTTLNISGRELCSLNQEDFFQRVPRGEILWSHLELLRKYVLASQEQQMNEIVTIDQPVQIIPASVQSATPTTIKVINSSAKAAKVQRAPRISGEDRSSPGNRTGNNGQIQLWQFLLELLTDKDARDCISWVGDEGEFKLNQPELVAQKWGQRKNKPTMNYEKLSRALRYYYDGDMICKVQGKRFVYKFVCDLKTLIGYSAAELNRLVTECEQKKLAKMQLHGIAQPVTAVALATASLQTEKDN
# Summary of the method: as §1
# ERG = biological target: T4, ERG (Homo sapiens, UniProt P11308 1-479)
# T4 sequence: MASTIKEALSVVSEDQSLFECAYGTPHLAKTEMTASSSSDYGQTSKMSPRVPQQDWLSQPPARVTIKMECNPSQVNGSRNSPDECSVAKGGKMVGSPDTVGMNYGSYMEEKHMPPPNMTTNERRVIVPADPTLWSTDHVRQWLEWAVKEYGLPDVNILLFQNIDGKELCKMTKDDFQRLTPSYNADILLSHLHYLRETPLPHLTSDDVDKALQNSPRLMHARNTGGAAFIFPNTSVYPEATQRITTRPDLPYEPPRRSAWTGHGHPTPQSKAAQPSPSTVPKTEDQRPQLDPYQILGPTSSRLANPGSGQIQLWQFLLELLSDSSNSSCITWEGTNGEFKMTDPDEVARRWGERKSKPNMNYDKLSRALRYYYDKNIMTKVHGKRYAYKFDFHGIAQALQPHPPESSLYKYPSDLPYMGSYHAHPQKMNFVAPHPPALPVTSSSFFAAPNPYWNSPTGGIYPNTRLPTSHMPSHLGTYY
# Summary of the method: as §1
# ELF1 = ELF1 (Homo sapiens, UniProt P32519 1-619)
# Sequence of ELF1 (P32519 whole entry): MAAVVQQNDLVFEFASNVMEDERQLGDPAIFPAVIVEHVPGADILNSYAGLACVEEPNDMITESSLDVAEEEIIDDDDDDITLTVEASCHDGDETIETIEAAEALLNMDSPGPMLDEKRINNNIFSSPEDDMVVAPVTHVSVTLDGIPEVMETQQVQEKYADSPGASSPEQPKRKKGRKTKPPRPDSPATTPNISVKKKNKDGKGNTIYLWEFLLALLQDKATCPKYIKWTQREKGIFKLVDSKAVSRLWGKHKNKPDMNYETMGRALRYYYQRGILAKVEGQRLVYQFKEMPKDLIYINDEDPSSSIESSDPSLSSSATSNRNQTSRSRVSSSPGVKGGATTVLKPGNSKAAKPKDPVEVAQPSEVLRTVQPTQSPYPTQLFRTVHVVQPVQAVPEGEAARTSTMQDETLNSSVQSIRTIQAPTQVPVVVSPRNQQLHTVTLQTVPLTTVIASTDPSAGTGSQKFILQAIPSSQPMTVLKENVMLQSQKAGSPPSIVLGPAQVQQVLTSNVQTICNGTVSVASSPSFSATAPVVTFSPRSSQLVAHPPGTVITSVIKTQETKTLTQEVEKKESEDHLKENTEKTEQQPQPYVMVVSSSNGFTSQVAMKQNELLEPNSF
# Summary of the method: as §1
# EHF = biological target: T5, EHF (Homo sapiens, UniProt Q9NZC4 1-300)
# T5 sequence: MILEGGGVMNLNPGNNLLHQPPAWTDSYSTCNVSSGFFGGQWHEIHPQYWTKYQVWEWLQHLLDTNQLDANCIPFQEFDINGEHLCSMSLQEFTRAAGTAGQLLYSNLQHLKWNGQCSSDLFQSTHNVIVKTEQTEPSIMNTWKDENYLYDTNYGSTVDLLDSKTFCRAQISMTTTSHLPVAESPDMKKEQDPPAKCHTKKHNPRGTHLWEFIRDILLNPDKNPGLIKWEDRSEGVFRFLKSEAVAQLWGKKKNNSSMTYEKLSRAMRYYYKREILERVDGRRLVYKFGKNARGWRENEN
# Summary of the method: as §1
# SPI1 = SPI1 (Homo sapiens, UniProt P17947 1-270)
# Summary of the method: as §1
# SPIB = SPIB (Homo sapiens, UniProt Q01892 1-262)
# Sequence of SPIB (Q01892 whole entry): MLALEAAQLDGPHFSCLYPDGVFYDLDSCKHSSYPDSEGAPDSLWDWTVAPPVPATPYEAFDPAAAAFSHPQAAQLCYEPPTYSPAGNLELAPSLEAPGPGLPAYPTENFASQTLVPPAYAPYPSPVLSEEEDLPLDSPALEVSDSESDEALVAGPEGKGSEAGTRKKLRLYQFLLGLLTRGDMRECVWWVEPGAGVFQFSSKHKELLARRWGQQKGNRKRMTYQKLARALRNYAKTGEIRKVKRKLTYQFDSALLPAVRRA
# Summary of the method: as §1
# ETV5 = ETV5 (Homo sapiens, UniProt P41161 1-510)
# Sequence of ETV5 (P41161 whole entry): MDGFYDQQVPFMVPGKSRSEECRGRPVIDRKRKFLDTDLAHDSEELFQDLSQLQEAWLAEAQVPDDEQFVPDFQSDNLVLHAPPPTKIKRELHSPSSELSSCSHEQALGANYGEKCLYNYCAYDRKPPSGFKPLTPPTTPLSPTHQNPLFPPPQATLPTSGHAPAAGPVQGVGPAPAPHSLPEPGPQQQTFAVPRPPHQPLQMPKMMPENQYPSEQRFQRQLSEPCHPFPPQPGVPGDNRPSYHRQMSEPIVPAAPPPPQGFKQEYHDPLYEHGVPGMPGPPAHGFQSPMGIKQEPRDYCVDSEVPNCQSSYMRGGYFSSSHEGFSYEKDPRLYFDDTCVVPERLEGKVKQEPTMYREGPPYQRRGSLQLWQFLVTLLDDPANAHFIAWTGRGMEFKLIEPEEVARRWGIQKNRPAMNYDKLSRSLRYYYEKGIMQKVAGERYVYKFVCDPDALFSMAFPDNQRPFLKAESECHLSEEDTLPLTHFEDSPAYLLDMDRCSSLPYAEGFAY
# Summary of the method: as §1
# SPIC = biological target: T6, SPIC (Homo sapiens, UniProt Q8N5J4 1-248)
# T6 sequence: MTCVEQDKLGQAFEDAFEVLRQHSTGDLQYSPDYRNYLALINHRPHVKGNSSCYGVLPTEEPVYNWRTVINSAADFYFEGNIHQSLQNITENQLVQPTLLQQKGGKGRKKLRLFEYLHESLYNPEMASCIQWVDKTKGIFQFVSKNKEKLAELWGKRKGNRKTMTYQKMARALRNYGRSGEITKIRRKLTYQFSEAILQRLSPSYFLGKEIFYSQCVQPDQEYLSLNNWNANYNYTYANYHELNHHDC
# Summary of the method: as §1
# ELF4 = ELF4 (Homo sapiens, UniProt Q99607 1-663)
# Sequence of ELF4 (Q99607 whole entry): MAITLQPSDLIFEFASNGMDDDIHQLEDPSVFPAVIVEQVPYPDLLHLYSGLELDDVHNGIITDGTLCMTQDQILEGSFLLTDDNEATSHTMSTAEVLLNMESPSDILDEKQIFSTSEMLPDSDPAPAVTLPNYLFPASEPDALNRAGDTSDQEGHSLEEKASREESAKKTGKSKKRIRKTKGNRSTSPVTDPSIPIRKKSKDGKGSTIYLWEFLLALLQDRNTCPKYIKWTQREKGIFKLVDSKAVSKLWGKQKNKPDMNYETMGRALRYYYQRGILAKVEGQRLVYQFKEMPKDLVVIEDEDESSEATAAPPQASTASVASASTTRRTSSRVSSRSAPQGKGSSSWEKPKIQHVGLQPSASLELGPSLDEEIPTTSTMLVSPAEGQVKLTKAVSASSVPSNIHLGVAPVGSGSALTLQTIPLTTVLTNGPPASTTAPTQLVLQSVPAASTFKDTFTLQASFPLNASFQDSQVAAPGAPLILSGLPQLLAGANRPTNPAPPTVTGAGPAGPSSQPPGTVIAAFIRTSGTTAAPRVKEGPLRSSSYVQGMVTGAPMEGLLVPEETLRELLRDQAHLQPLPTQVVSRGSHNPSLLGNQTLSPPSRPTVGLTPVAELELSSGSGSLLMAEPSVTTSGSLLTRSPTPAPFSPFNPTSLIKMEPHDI
# Summary of the method: as §1
# ETV1 = ETV1 (Homo sapiens, UniProt P50549 1-477)
# Sequence of ETV1 (P50549 whole entry): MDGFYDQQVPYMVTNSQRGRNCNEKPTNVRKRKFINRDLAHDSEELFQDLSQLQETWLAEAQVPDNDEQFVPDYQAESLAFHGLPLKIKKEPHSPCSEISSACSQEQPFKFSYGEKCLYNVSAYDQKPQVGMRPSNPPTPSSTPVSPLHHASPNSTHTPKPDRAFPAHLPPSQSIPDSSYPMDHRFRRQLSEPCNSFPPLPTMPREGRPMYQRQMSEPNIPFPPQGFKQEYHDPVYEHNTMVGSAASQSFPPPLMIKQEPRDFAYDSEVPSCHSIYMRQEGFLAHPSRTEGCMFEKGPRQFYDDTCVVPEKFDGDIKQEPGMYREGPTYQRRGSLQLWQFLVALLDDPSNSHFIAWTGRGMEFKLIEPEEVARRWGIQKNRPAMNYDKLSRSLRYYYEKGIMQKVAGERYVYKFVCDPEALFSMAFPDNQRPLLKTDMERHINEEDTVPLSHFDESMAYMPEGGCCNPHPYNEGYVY
# Summary of the method: as §1
# ERF = biological target: T7, ERF (Homo sapiens, UniProt P50548 1-548)
# T7 sequence: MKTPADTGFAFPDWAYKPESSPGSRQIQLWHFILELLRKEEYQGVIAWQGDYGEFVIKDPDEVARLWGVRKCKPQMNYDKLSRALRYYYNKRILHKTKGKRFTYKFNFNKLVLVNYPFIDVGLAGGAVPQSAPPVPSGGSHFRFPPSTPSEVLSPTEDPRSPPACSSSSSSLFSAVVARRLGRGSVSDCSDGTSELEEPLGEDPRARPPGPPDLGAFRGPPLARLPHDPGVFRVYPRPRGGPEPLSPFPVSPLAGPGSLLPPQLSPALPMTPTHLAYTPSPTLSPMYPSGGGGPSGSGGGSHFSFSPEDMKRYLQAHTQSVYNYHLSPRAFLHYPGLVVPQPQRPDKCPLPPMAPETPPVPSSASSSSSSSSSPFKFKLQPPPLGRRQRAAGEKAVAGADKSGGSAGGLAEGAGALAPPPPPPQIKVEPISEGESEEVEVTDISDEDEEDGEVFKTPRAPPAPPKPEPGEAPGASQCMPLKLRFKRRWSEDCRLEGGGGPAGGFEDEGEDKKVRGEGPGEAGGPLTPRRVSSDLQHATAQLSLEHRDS
# Summary of the method: as §1
# ETV3L = biological target: T8, ETV3L (Homo sapiens, UniProt Q6ZN32 1-361)
# T8 sequence: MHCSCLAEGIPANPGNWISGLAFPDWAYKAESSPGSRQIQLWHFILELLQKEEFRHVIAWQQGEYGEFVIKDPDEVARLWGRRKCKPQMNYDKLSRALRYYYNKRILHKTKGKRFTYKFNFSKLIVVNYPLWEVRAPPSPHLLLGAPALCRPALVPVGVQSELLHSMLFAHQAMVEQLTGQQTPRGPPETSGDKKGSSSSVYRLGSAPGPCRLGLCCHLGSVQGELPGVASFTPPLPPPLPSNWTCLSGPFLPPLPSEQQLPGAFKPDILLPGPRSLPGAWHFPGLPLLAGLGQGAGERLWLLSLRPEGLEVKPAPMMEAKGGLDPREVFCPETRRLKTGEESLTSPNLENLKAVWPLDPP
# Summary of the method: as §1
# SPDEF = biological target: T9, SPDEF (Homo sapiens, UniProt O95238 1-335)
# T9 sequence: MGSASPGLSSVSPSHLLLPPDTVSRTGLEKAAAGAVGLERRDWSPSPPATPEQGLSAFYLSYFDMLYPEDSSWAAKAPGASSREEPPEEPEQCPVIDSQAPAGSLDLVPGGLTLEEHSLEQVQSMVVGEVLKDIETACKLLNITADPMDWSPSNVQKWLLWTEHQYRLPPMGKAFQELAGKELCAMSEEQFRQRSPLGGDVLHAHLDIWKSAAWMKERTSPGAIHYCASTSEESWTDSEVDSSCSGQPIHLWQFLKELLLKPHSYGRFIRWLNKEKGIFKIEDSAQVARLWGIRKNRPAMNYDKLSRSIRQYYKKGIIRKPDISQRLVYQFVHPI
# Summary of the method: as §1
# ETV3 = biological target: T10, ETV3 (Homo sapiens, UniProt P41162-2 1-143)
# T10 sequence: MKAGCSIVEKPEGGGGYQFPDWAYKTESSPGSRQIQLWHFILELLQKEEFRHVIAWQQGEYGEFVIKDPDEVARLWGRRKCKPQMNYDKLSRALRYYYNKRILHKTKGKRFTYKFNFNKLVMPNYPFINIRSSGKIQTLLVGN
# Summary of the method: as §1
sequence,measurement,setting,value
GTTGAT,binding signal,FLI1,"1.04 fold enrichment (6-mer frequency, TF over GST control)"
same,binding signal,ELK1,"1.12 fold enrichment (6-mer frequency, TF over GST control)"
same,binding signal,GABPA,"1.12 fold enrichment (6-mer frequency, TF over GST control)"
same,binding signal,ERG,"1.08 fold enrichment (6-mer frequency, TF over GST control)"
same,binding signal,ELF1,"1.11 fold enrichment (6-mer frequency, TF over GST control)"
same,binding signal,EHF,"1.04 fold enrichment (6-mer frequency, TF over GST control)"
same,binding signal,SPI1,"1.12 fold enrichment (6-mer frequency, TF over GST control)"
same,binding signal,SPIB,"1.1 fold enrichment (6-mer frequency, TF over GST control)"
same,binding signal,ETV5,"1.14 fold enrichment (6-mer frequency, TF over GST control)"
same,binding signal,SPIC,"1.17 fold enrichment (6-mer frequency, TF over GST control)"
same,binding signal,ELF4,"1.15 fold enrichment (6-mer frequency, TF over GST control)"
same,binding signal,ETV1,"1.09 fold enrichment (6-mer frequency, TF over GST control)"
same,binding signal,ERF,"1.05 fold enrichment (6-mer frequency, TF over GST control)"
same,binding signal,ETV3L,"1.09 fold enrichment (6-mer frequency, TF over GST control)"
same,binding signal,SPDEF,"1.07 fold enrichment (6-mer frequency, TF over GST control)"
same,binding signal,ETV3,"1.08 fold enrichment (6-mer frequency, TF over GST control)"
